Shown are actives, neighbours in structure and some others; about 22% of the full set was active somewhere.
CYP2C9 inh = blockers of cytochrome P450 2C9 activity – biochemical, luminescence, ADME assay, primary screen; inhibition, % at 5 µM; CYP2C9 Supersomes, luciferin-H conversion; P11712; actives 20% (n = 96,000); AID 777, 2007;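 active = blocking of liver enzyme CYP2C9 beyond about 50% at 5 µM, limit read from the data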
Target sequence (P11712 whole entry, looked up): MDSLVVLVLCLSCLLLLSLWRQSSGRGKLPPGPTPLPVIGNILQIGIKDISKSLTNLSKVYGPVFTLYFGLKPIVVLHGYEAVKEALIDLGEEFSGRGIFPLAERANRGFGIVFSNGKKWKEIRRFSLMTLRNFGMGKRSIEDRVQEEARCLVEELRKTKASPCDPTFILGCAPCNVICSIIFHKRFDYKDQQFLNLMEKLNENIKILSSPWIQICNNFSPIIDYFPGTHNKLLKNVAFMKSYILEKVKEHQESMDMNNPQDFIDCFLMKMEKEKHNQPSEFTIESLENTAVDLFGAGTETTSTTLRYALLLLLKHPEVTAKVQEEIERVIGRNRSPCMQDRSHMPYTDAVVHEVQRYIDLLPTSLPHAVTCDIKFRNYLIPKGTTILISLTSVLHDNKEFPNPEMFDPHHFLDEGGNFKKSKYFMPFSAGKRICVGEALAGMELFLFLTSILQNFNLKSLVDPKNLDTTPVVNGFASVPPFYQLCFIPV
CYP2C19 inhib = blockers of cytochrome P450 2C19 activity – biochemical, luminescence, ADME assay, primary screen. actives 21% (n = 96,000). inhibition, % at 5 µM. P33261. AID 778, 2007. CYP2C19 Supersomes, luciferin-H EGE luminescence, 30 min;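 active = CYP2C19 inhibition above a set limit at 5 µM in the primary screen, cut at about 50% in these data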;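 note: plate controls were negative control wells for no effect and 2.5 mM tranylcypromine positive control for full effect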
CYP2C19 activ = human CYP2C19 activators, primary screen, biochemical, luminescence. AID 1025, 2008. 96,000 tested, under 10 active. activation factor at 5 µM. Cytochrome P450 2C19 (Homo sapiens), P33261. recombinant CYP2C19, luciferin-H EGE luminescence; stronger effect = higher value; 0 = fully inhibited enzyme, 1 = untreated enzyme;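 active = activation factor of at least 2 at 5 µM in the primary screen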;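 note: 0 = wells with 2.5 mM tranylcypromine and 1 = vehicle-only wells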
Measles CPE = compounds protecting cells from measles virus cytopathic effect, primary screen, measles RdRp inhibitor project, single point, MLSMR library, absorbance; actives 1.5% (n = 140,000); protection (pct of control), % at 4 µM; Measles virus-infected cells, CPE protection; in the data active = protection mostly above about 24%, no sharp cut-off; inactive = mostly below about 26%
CYP2C9 act = human CYP2C9 activators, primary screen, biochemical, luminescence; Cytochrome P450 2C9 (Homo sapiens), P11712; recombinant CYP2C9, luciferin-H conversion; stronger effect = higher value; factor 1 = untreated enzyme, 0 = blocked; activation factor at 5 µM; actives 1.4% (n = 96,000); AID 1024, 2008;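 active = activation factor of 2 or more for CYP2C9 at a 5 µM dose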;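 note: 0 = sulfaphenazole-blocked wells and 1 = vehicle-only wells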
The depositor's hits bear a star; nt = no result shown.

SMILES	CYP2C9 inh	CYP2C19 inhib	CYP2C19 activ	Measles CPE	CYP2C9 act
NCCOc1ccccc1-c1ccccc1	66*	57*	0.4	3	0.3
Cc1ccc(NC(=S)NCCN2CCOCC2)cc1C	12	48	0.5	6	0.9
COc1cccc(C(=O)Nc2ccc(N(C)C)cc2)c1OC	-41	26	0.7	1	1.4
Nc1ccc(-c2ccc(N)cc2C(F)(F)F)c(C(F)(F)F)c1	60*	79*	0.2	5	0.4
CC1(C)CC(=O)c2cc(NC(=O)c3ccccc3)c(=O)oc2C1	nt	nt	nt	5	nt
CCc1nnc(NC(=O)Cc2ccc(OCc3c(C)noc3C)cc2)s1	30	0	1	10	0.7
CCSC(C)CC1C/C(=N/O)c2c(CC)noc2C1 (configuration not stated)	94*	90*	0.1	6	0.1
O=C(CSc1ncn[nH]1)Nc1ccccc1Sc1ccc(Cl)cc1	93*	98*	0	9	0.1
COc1cc(NC(=O)CCC2CCCC2)cc(-n2cnnn2)c1	nt	nt	nt	7	nt
c1ccc(CN2CCC(Nc3nc(-c4ccccc4)nc4ccccc34)CC2)cc1	86*	61*	0.4	8	0.1
COc1ccc(C2CC(=O)c3cnc(NC(=O)c4ccccc4)nc3C2)c(OC)c1 (configuration not stated)	48	47	0.5	3	0.5
CCC(OC(=O)c1cccs1)C(=O)NC1CCCCC1 (configuration not stated)	28	75*	0.2	30	0.7
COc1ccc(-c2nc(N3CCOCC3)nc3n[nH]c(N)c23)cc1	-4	6	0.9	28*	1
Cc1ccc(C(=O)N/C(=C\c2cccs2)C(=O)NCCc2c[nH]c3ccccc23)cc1	nt	nt	nt	5	nt
O=C(COC(=O)CSc1cc(Cl)ccc1Cl)NCc1ccc2c(c1)OCO2	nt	nt	nt	5	nt
O=C(CCn1c(=O)oc2ccccc21)N1CCN(C(c2ccccc2)c2ccccc2)CC1	66*	4	1	10	0.3
COc1ccccc1N1CCN(C(=O)c2c(-c3ccccc3)noc2C)CC1	28	55*	0.4	9	0.7
Cc1ccc(-n2c3c(c(=O)[nH]c2=S)C(C(F)(F)F)(C(F)(F)F)NC(=O)N3)cc1	54*	-6	1.1	6	0.5
Cc1cc(NC(=O)C2COc3ccccc3O2)no1 (configuration not stated)	38	61*	0.4	3	0.6
O=C(C1CCCN1S(=O)(=O)c1ccc(Cl)c(Cl)c1)N1CCCCC1 (configuration not stated)	-161	1	1	19	2.6*
O=C(CSCC(=O)Nc1ccc2ccccc2c1)NCc1ccccc1	-2	19	0.8	8	1
CC(C(=O)N1CCOCC1)(c1ccccc1)c1ccccc1	24	94*	0.1	8	0.8
CC1CCc2c(sc(Nc3nc4c(F)cccc4s3)c2C(N)=O)C1 (configuration not stated)	nt	nt	nt	16	nt
CCCCNC(=O)CCCn1c(=O)[nH]c2ccc(Br)cc2c1=O	12	12	0.9	10	0.9
COc1ccccc1N1CCN(C(=O)c2ccc(S(=O)(=O)N3CCCC3)cc2)CC1	34	15	0.8	14	0.7
SMILES	CYP2C9 inh	CYP2C19 inhib	CYP2C19 activ	Measles CPE	CYP2C9 act
CCOC(=O)c1cnc2ccc(OCC)cc2c1N1CCN(c2ccccc2)CC1	69*	21	0.8	20	0.3
CN(Cc1ccccc1)C(=O)C1CCN(Cc2ccc(F)cc2)CC1	-7	7	0.9	6	1.1
Cc1ccc(C(=O)N2CCN(c3ccccc3)CC2)cc1C	-47	69*	0.3	9	1.5
O=C(O)c1ccc(CSc2nc(-c3ccccc3)cc(C(F)(F)F)n2)cc1	nt	nt	nt	34*	nt
Cc1cc(C)c2c(n1)nn1c(NCCCn3ccnc3)cc(C)nc21	96*	69*	0.3	nt	0
CCOc1ccc(OCc2cccc(C(=O)N3CCCC3)c2)cc1	66*	40	0.6	5	0.3
Cc1ccc(Cl)cc1NC1=C/C(=N\S(=O)(=O)c2cccs2)c2ccccc2C1=O	92*	66*	0.3	5	0.1
Cc1ccc(-c2nc3ccccc3[nH]2)cc1NC(=O)c1sc2cc(Cl)ccc2c1Cl	nt	nt	nt	4	nt
COc1cc(C(=O)N/N=C2\CCS(=O)(=O)c3ccc(F)cc32)cc(OC)c1OC	nt	nt	nt	2	nt
Cc1ccc(-n2c(=O)c3c(C)c(C)sc3n(Cc3cc(=O)n4ccccc4n3)c2=O)cc1C	nt	nt	nt	3	nt
O=C(Cc1cc(=O)[nH]c(=O)[nH]1)N1CCC(Cc2ccccc2)CC1	nt	nt	nt	18	nt
COc1cc(C2C=C(C34CC5CC(CC(C5)C3)C4)NC(=S)N2)cc(OC)c1OC (configuration not stated)	54*	49	0.5	12	0.5
O=C(CSc1nnc(-c2ccco2)n1CC1CCCO1)c1ccc(F)cc1 (configuration not stated)	-9	39	0.6	4	1.1
CCc1cccc(CC)c1NC(=O)c1ccccc1CCc1ccccc1	nt	nt	nt	13	nt
C=CCn1c(SCn2nnc3ccccc3c2=O)nc2scc(-c3cccs3)c2c1=O	72*	36	0.6	5	0.3
CN1CCCN(Cc2ccccc2C(F)(F)F)CC1	44	2	1	12	0.6
Cc1ccc(NC(=O)c2ccccc2N(C)S(C)(=O)=O)cc1C	-5	50*	0.5	6	1
COc1ccc(-c2cc(C(=O)OCC(=O)N3CCCC3)c3ccccc3n2)cc1	78*	50*	0.5	49	0.2
COCCN(C(=O)CNC(=O)c1ccco1)C(C(=O)NC1CCCC1)c1cccs1 (configuration not stated)	nt	nt	nt	13	nt
CC12CCC(C(=O)NCc3ccco3)(OC1=O)C2(C)C (configuration not stated)	-6	7	0.9	4	1.1
O=C(Nc1nnc(C2CC2)s1)C1Cc2ccccc2CN1S(=O)(=O)c1ccccc1F (configuration not stated)	4	55*	0.5	5	1
O=C(/C=C/N1CCOCC1)c1cc2ccccc2o1	77*	9	0.9	11	0.2
CC(C)[C@H](NC(=O)[C@H](CC(=O)O)NC(=O)[C@H](CCCCN)NC(=O)[C@@H](N)CCCN=C(N)N)C(=O)N[C@@H](Cc1ccc(O)cc1)C(=O)O	nt	nt	nt	3	nt
O=C(Nc1ccc2oc(-c3ccncc3)nc2c1)c1ccccc1F	68*	41	0.6	9	0.3
C=CCOC(=O)C1=C(C)NC(SCC(=O)Nc2ccccc2)=C(C#N)C1c1ccco1 (configuration not stated)	72*	60*	0.4	16	0.3
COCCOC(=O)c1c(C)oc2ccc(OC(=O)c3c(OC)cccc3OC)cc12	96*	93*	0.1	22	0
O=C1CC(N2CCN(c3cccc(C(F)(F)F)c3)CC2)C(=O)N1c1ccccc1F (configuration not stated)	84*	47	0.5	14	0.2
COC(=O)c1ccc(COc2ccc(-c3nnn(CC(=O)NC(C)(C)C)n3)cc2)cc1	nt	nt	nt	6	nt
